Our source for the growth values is PubChem BioAssay (NCI).

Test systems include HCT-15 colon; HT29 colon; SNB-75 CNS; SNB-19 CNS; U251 CNS; PC-3 prostate; SK-MEL-5 melanoma; UACC-62 melanoma; LOX IMVI melanoma; SK-MEL-28 melanoma.
Holding throughout (test): NCI-60 one-dose screen, 48 h (100 = growth as untreated, 0 = no growth, -100 = all killed)
Settings in all cases: 10 µM unless noted

Structures are written as SMILES. The panel holds about 83,000 compounds, 20% with a hit somewhere; the sample as a whole holds those more often.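 Plates (96-well) were seeded with cells, treated with compound at one concentration, and incubated for 48 hours before percent growth was determined.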 Values without a mark were called inactive. The source made the active and inactive calls. How the source made its calls: active means growth percent below 10; inactive means the rest.

Take `C/C(=N\Nc1ccc([N+](=O)[O-])cn1)c1ccc(N)cc1`: the growth is 95.1% in the test with HCT-15 colon; 101% with HT29 colon; 94.4% in the test with SNB-75 CNS; 95.9% with SNB-19 CNS; 95.7% in the test on U251 CNS; 94.1% in the test with PC-3 prostate. In addition, the growth in the test on SK-MEL-5 melanoma was 101%; with UACC-62 melanoma, 99.1%; in the test on LOX IMVI melanoma, 100%; with SK-MEL-28 melanoma it was 113%.

For the compound `NC(N)=N/N=C/c1ccc(Cl)cc1`, the growth with HCT-15 colon was 70.5%; in the test with HT29 colon, 35.9%; with SNB-75 CNS it was 81.1%; in the test on SNB-19 CNS, 91.2%; in the test with U251 CNS, 88.8%; with PC-3 prostate, 84.8%. Moreover, the growth is 74.5% in the test on SK-MEL-5 melanoma, 78.8% in the test with UACC-62 melanoma, 86.3% with LOX IMVI melanoma and 93.5% with SK-MEL-28 melanoma.

For the compound `COc1ccc(-c2ccc(-c3ccc(C(=N)N)s3)s2)cc1`, the growth with HCT-15 colon is -73.7% (active); in the test with HT29 colon, -81.9% (active); in the test with SNB-75 CNS, -84.2% (active); in the test on SNB-19 CNS, -61.9% (active); with U251 CNS, -70.3% (active); in the test on PC-3 prostate, -92.8% (active). For the same compound, the growth with SK-MEL-5 melanoma is -97.8% (active); in the test on UACC-62 melanoma, -91% (active); in the test on LOX IMVI melanoma, -74.7% (active); in the test on SK-MEL-28 melanoma, -75.5% (active).

Take `O=C1Nc2ccccc2/C1=C\c1nc(C2CCN(S(=O)(=O)c3ccc(F)cc3)CC2)n2ccccc12`: the growth in the test with HCT-15 colon was 90.5%; in the test on HT29 colon, 67.7%; in the test with SNB-75 CNS, -10.4% (active); with SNB-19 CNS, -6.15% (active); in the test with U251 CNS it was 41.3%; in the test with PC-3 prostate it was 65.6%. In addition, the growth with SK-MEL-5 melanoma was 75.3%; in the test on UACC-62 melanoma it was 39.1%; with SK-MEL-28 melanoma, 60.3%.

With `O=C(CCl)N1c2ccccc2Oc2ccc3ccccc3c21`, the growth in the test on HCT-15 colon is -81.1% (active); with HT29 colon, -49.8% (active); with SNB-75 CNS it was 22.1%; in the test on SNB-19 CNS, 24.5%; in the test on U251 CNS it was -64.3% (active); in the test on PC-3 prostate, 6.63% (active). The growth in the test with SK-MEL-5 melanoma is 3.7% (active); with UACC-62 melanoma, -0.259% (active); in the test with SK-MEL-28 melanoma, 53.8%.

As to `CCOC(=O)C1C(=O)C=C(c2cc(OC)c(OC)c(OC)c2)CC1c1sc(N(C)Cc2ccccc2)nc1Cl` (centres undefined), the growth in the test with HCT-15 colon was 92.1%; in the test on HT29 colon it was 90.7%; in the test on SNB-75 CNS, 79.6%; with SNB-19 CNS it was 77.5%; in the test on U251 CNS, 87.8%; in the test with PC-3 prostate, 64%. The figures for the growth in the test on SK-MEL-5 melanoma, in the test with UACC-62 melanoma and in the test with SK-MEL-28 melanoma were 72.7%, 64.7% and 115%, respectively.

For the compound `CC(C)c1ccc2c(c1)CCC1C2CCCC1(C)NCc1ccccc1` (centres undefined), the growth in the test on HCT-15 colon is 6.42% (active); with HT29 colon, 16.2%; in the test with SNB-75 CNS it was 85.3%; in the test on SNB-19 CNS, 104%; with U251 CNS, 48%; in the test with PC-3 prostate, 85.4%. The values for the growth in the test on SK-MEL-5 melanoma, in the test with UACC-62 melanoma and in the test on SK-MEL-28 melanoma were 27.5%, -27.4% (active) and -32% (active), respectively.

As for `COc1ccc(C2=NNC(c3ccc(Oc4nc5c(c(=O)n(C)c(=O)n5C)n4C)c(OC)c3)C2)cc1` (centres undefined), the growth in the test with HCT-15 colon is 93.8%; in the test with HT29 colon it was 95.5%; with SNB-75 CNS, 78.7%; with SNB-19 CNS, 87.6%; in the test with U251 CNS it was 83.2%; in the test on PC-3 prostate, 101%. The growth is 85.3% in the test on SK-MEL-5 melanoma, 81.2% in the test with UACC-62 melanoma, 91.4% in the test with LOX IMVI melanoma and 97.1% with SK-MEL-28 melanoma.

On to `CC(=O)O[C@@H]1CC2C(C)(C)CCCC2(C)C2=C1C(=O)C(C(C)C)=CC2=O` (some centres undefined), for which the growth is -8% (active) in the test with HCT-15 colon; 0.85% (active) with HT29 colon; -11.8% (active) in the test with SNB-75 CNS; 20.9% in the test on SNB-19 CNS; 3.62% (active) in the test on U251 CNS; 12% in the test on PC-3 prostate. Further, the growth with SK-MEL-5 melanoma is -93.3% (active); with UACC-62 melanoma, -64.4% (active); in the test with SK-MEL-28 melanoma, -16.8% (active).

On to `CC(C)c1cccc(C#N)c1`, for which the growth is 113% in the test with HCT-15 colon; 104% in the test on HT29 colon; 83.7% with SNB-75 CNS; 99% in the test on SNB-19 CNS; 94.8% with U251 CNS; 85.5% in the test on PC-3 prostate. Also, the growth is 92.3% with SK-MEL-5 melanoma, 102% in the test on UACC-62 melanoma, 95.3% in the test with LOX IMVI melanoma and 105% with SK-MEL-28 melanoma.

For the compound `O=C(CC(=O)c1cccc(Cl)c1)c1cccc(Cl)c1`, the growth with HCT-15 colon was 25.9%; in the test with HT29 colon, 34.7%; in the test on SNB-75 CNS, 75.3%; in the test with SNB-19 CNS, 31.3%; with U251 CNS, 16.7%; with PC-3 prostate, 33.3%. Also, the growth was 36.8% in the test with SK-MEL-5 melanoma, 27.2% with UACC-62 melanoma, 33.2% with LOX IMVI melanoma and 56% in the test with SK-MEL-28 melanoma.

Regarding `c1ccc2oc(-c3cnc4nonc4n3)cc2c1`, the growth in the test on HCT-15 colon was 107%; in the test on HT29 colon it was 96.3%; in the test on SNB-75 CNS it was 76.6%; in the test on SNB-19 CNS, 88.8%; in the test on U251 CNS, 103%; with PC-3 prostate, 92.7%. The growth is 98.4% in the test with SK-MEL-5 melanoma, 79.6% with UACC-62 melanoma and 120% in the test with SK-MEL-28 melanoma.
